The results in this text go back to PubChem BioAssay (NCI).

Molecules are shown by their SMILES. The panel holds about 83,000 compounds, 20% with a hit somewhere; the sample as a whole holds those more often.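 Results are percent growth after 48 hours of single-concentration exposure. 100 means growth as in untreated cells, lower positive values show inhibition; negative values down to -100 show cell death.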 Unmarked numbers belong to inactive results. The source made the active and inactive calls. The calls were made as follows: active = growth percent below 10; inactive = the rest.

Test in all cases: NCI-60 one-dose screen, 48 h (100 = growth as untreated, 0 = no growth, -100 = all killed)
Conditions in all cases: 10 µM unless noted

The test system of experiment [1] is NCI-H23 lung.
Experiment [2] has as its system NCI-H226 lung.
In experiment [3] the test system is NCI-H322M lung.
Experiment [4] relates to HOP-62 NSCLC.
For experiment [5], the system named is NCI-H460 lung.
In experiment [6] the test system is HOP-92 NSCLC.
Experiment [7] relates to NCI-H522 lung.
Experiment [8] concerns A549/ATCC NSCLC.
In experiment [9] the test system is 786-0 renal.
The test system of experiment [10] is COLO 205 colon.
Experiment [11] has as its system DU-145 prostate.
Experiment [12] relates to K-562 leukemia.
Experiment [13] has as its system MALME-3M melanoma.
Experiment [14] relates to MDA-MB-231 breast.
Experiment [15] concerns RXF 393 renal.
For experiment [16], the system named is SF-268 CNS.
In experiment [17] the test system is SF-295 CNS.
Experiment [18] deals with SF-539 CNS.
Experiment [19] relates to UACC-257 melanoma.
Experiment [20] relates to M14 melanoma.

Regarding `Fc1ccc(COc2ccc(Nc3ncnc4sc5c(c34)CCCC5)cc2)cc1`, the growth is 99.4% in experiment [1]; 102% in experiment [2]; 86.9% in experiment [3]; 97.2% in experiment [4]; 97.3% in experiment [5]; 88.9% in [6]. The growth in [7] was 73%; in experiment [8], 88.4%; in [9], 94.6%; in [10], 103%; in experiment [11], 96.8%; in [12], 103%. The growth in experiment [13] is 109%; in [14] it was 94.9%; in [15] it was 109%; in experiment [16], 89.8%; in experiment [17] it was 89.8%; in [18], 103%. The growth was 106% in [19] and 104% in experiment [20].
On to `COc1ccc(C2CC(c3ccc(Nc4nc(Nc5ccc(F)cc5)nc(Nc5ccc(F)cc5)n4)cc3)=NN2C(C)=O)cc1` (stereo not given), for which the growth in experiment [1] was 75.7%; in [2], 106%; in [3] it was 87.5%; in experiment [4], 96.7%; in experiment [5], 101%; in experiment [6] it was -13.6% (active). The growth is 83.1% in experiment [7]; 82.5% in [8]; 82% in experiment [9]; 111% in [10]; 115% in experiment [11]; 83.1% in [12]. Moreover, the growth in experiment [13] is 78.1%; in experiment [14] it was 122%; in [15], 94.4%; in experiment [16], 103%; in experiment [17] it was 81.2%; in [18] it was 92.1%. The growth in experiment [19] is 111%; in experiment [20], 100%.
For `COc1cc(-c2nc(NC(C)=O)sc2-c2ccnc(NCCNS(=O)(=O)c3ccccc3)n2)ccc1Cl`, the growth in experiment [1] was 63.4%; in experiment [2], 57.1%; in experiment [3] it was 79.1%; in [4], 34.2%; in experiment [5], 11.8%; in [6], 25.3%. For the same compound, the growth was 9.14% (active) in experiment [7]; 25.6% in experiment [8]; 34.7% in [9]; 2.47% (active) in experiment [10]; 53.4% in experiment [11]; 13.8% in [12]. Moreover, the growth was 27.9% in experiment [13]; 35.1% in experiment [14]; 36.7% in [15]; 38.4% in [16]; 10.9% in experiment [17]; 8.69% (active) in experiment [18]. Moreover, the growth was 47.1% in experiment [19] and -20.4% (active) in experiment [20].
Regarding `O=C(CCCCl)NNc1nccc(Nc2ccc(S(=O)(=O)Nc3ccncc3)cc2)n1`, the growth in [1] is 99.3%; in experiment [2], 104%; in experiment [3], 102%; in experiment [4], 94.6%; in [5], 109%; in experiment [6], 98.5%. Besides, the growth in experiment [7] is 99.7%; in experiment [8] it was 96.6%; in [9], 95.2%; in [10] it was 111%; in experiment [11], 103%; in experiment [12], 111%. The growth in experiment [13] is 108%; in experiment [14], 116%; in experiment [15] it was 117%; in experiment [16], 95.9%; in experiment [17], 96.7%; in experiment [18], 102%. For the same compound, the results for the growth in experiment [19] and in [20] were 96.3% and 97.7%, respectively.
For `C[C@@H](CO)[C@@H]1CC[C@]2(C(=O)N3CCN(C)CC3)CC[C@]3(C)[C@H](CC[C@@H]4[C@@]5(C)CC[C@H](O)C(C)(C)[C@@H]5CC[C@]43C)[C@@H]12`, the growth is 78.5% in experiment [1]; 81.4% in [2]; 99.7% in experiment [3]; 116% in experiment [4]; 49.4% in [5]; 47.7% in experiment [6]. For the same compound, the growth in [7] was 74.1%; in [8], 88.6%; in [9], 74%; in experiment [10], 90.2%; in experiment [11], 67.7%; in experiment [12] it was 4.66% (active). Moreover, the growth in experiment [13] was 105%; in experiment [14], 82.8%; in experiment [15], 81.5%; in experiment [16], 56.7%; in [17] it was 90.4%; in experiment [18] it was 86.1%. The growth in experiment [19] was 98%; in [20], 101%.
Take `Cc1ccc(/C=C(\C#N)C(=O)Nc2ncc(Cc3cc(Cl)ccc3Cl)s2)o1`: the growth in experiment [1] was 67.1%; in [2], 90.1%; in experiment [3], 47.3%; in experiment [4] it was 41.6%; in [5], 30.6%; in experiment [6], 77%. For the same compound, the growth in experiment [7] is 48.6%; in experiment [8] it was 39.8%; in [9], 46.9%; in experiment [10], 102%; in experiment [11], 60%; in [12] it was 24.6%. The growth in experiment [13] is 54.3%; in experiment [14] it was 76.4%; in experiment [15], 38.3%; in [16], 44.2%; in [17], 5.34% (active); in experiment [18], 16.9%. Besides, the results for the growth in [19] and in [20] were 35.3% and 69.4%, respectively.
With `CN1CCN(c2ccc(NC(=O)c3cncnc3Nc3ccc4c(ccn4Cc4cccc(F)c4)c3)cc2)CC1`, the growth was 72.6% in experiment [1]; 85.5% in [2]; 92.9% in [3]; 8.44% (active) in experiment [4]; 30.7% in experiment [5]; 59.9% in experiment [6]. Also, the growth is 75.6% in experiment [7]; 43.2% in [8]; -38.4% (active) in [9]; -34% (active) in experiment [10]; 54% in experiment [11]; 2.74% (active) in experiment [12]. The growth is -82.6% (active) in experiment [13]; 11.9% in experiment [14]; 31% in experiment [15]; 71% in experiment [16]; 80.8% in [17]; 45% in experiment [18]. The growth in experiment [19] is 65.4%; in experiment [20] it was -59.3% (active).
